TRPV1 potentiator: HTS Assay for Compounds that Act as Potentiators of the Vanilloid Receptor 1 | Transient receptor potential cation channel subfamily V member 1 (Homo sapiens), Q8NER1 | TRPV1-expressing cells, Fluo-8 calcium influx, capsaicin EC20 potentiation | potentiation, % at 8.33 µM | actives 0.02% (n = 320,000) | AID 540277, 2011; in the data active = potentiation above about 80%; inconclusive = between about 30% and that limit; also: 0% is about no effect
Target sequence (Q8NER1 whole entry, looked up): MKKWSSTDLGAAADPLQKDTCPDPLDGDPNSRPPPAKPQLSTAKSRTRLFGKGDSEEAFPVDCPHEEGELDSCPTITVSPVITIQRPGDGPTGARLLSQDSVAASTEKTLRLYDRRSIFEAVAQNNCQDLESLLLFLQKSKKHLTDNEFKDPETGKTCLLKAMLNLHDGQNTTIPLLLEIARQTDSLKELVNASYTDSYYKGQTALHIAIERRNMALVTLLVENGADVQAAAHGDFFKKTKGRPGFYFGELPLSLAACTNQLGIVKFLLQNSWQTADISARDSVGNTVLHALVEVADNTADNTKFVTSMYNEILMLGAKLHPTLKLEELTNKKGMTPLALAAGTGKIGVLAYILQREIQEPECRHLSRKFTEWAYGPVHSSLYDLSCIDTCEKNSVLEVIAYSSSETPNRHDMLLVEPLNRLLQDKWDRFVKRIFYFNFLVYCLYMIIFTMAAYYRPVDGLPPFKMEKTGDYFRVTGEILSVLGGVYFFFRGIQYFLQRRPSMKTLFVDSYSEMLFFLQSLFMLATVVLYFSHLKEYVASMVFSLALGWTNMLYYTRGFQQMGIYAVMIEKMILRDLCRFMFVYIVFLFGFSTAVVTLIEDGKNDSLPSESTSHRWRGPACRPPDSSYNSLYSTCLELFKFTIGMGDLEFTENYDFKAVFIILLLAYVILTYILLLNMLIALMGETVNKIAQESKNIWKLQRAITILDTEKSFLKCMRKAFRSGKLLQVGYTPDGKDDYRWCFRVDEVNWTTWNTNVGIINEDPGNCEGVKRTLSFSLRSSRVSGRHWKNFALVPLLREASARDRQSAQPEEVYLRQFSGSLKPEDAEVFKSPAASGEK
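Fluo-8 calcium influx in TRPV1-expressing cells, kinetic read (ex 480/em 520 nm). Compound added and read 3 min for agonist activity, followed by capsaicin at EC20 final and 2 min further read for enhancement.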
Gal4-VP16 FLuc: VP16 counterscreen qHTS for inhibitors of ROR gamma transcriptional activity; Drosophila S2 Gal4-VP16 UAS-luciferase, luminescence, 20 h; Potency, µM (doses to about 53.6 µM), for inactives: at the highest dose activity, negative = inhibition, most hits filed as inhibitors; actives 3.5% (n = 310,000); AID 2546, 2010;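 also: Gal4-VP16 expression switched on by copper sulfate through the metallothionein promoter; potency is read from the fitted curve at half-maximal effect; % is scaled to controls: 0 for no effect and ±100 for the full control effect; nearly all actives have a fitted effect of over 50% in size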
uPA surface inh: qHTS for Inhibitors of Cell Surface uPA Generation | cell surface uPA generation assay, qHTS | Potency, µM (top dose mostly 38.3 µM), inactives show at the top dose activity change, negative = inhibition, actives largely listed as inhibitors | actives 0.31% (n = 330,000); active = well fitted inhibition curve with a large enough effect; inconclusive = small, poorly fitted or top-dose-only effect; inactive = no such curve, though single readings can be large or run the other way; tested in mouse RAW 264.7 cells; also: potency is read from the fitted curve at half-maximal effect; % is scaled to controls: 0 for no effect and ±100 for the full control effect; nearly all actives have a fitted effect of over 55% in size
RORgamma inh: qHTS for inhibitors of ROR gamma transcriptional activity; Nuclear receptor ROR-gamma (Mus musculus), P51450; Drosophila S2 Gal4-RORgamma UAS-luciferase reporter, 20 h; Potency, µM (series often up to 53.6 µM), for the others: at the top dose activity change, negative = inhibition, usual class: inhibitors; actives 5.4% (n = 310,000); AID 2551, 2010; also: potency is read from the fitted curve at half-maximal effect; % is scaled to controls: 0 for no effect and ±100 for the full control effect; nearly all actives have a fitted effect of over 60% in size
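Using a luciferase readout, inhibitors were identified by reduced reporter activity in Drosophila cells coexpressing a copper-inducible Gal4–ROR gamma fusion and UAS-driven Photinus luciferase, incubated 20 hr after 700 uM copper sulfate.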
TRPV1 ag: HTS Assay for Compounds that Act as Agonists of the Vanilloid Receptor 1; TRPV1-expressing cells, Fluo-8 calcium influx, agonist mode; Transient receptor potential cation channel subfamily V member 1 (Homo sapiens), Q8NER1; actives 0.19% (n = 320,000); activation, % at 8.33 µM; in the data active = activation above about 80%; inconclusive = between about 30% and that limit; also: 0% is about no effect
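Cells expressing TRPV1 were dye-loaded with Fluo-8 and read kinetically: 10 s baseline, 3 min after compound (agonist portion), then 2 min after EC20 capsaicin (allosteric enhancer portion). Calcium-bound dye fluorescence at 480/520 nm.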
Numbers without * were called inactive; ? = inconclusive; · = no result shown; [ ] = remark or other dose. Only some compounds are listed: those with a hit (about 5.8% of all), similar ones and a draw of the others. Unless noted, calls follow the shape of the dose curve; as a rule, active = well fitted curve in the direction sought with a large enough effect; inconclusive = small, poorly fitted or top-dose-only effect, or another doubt; inactive = no such curve, though single readings can be large; an effect the other way counts as inactive or inconclusive.

SMILES	TRPV1 potentiator	Gal4-VP16 FLuc	uPA surface inh	RORgamma inh	TRPV1 ag
COc1ccccc1-c1ccc2ncnc(N3CCN(C)CC3)c2c1	·	?	·	-1.7%	·
C[C@@H](/C=C/c1ccc2ccccc2c1)C1COC(=O)C[C@H]1O (stereo partly drawn)	·	-25.8%	·	-14.6%	·
CCN(CC)S(=O)(=O)c1ccc(NN)nc1	-0.6	17.8µM*	-4.2%	4.47µM*	0.7
N#Cc1cc(Oc2cccc3cccnc23)c(-n2nnc3ccccc32)cc1C#N	4.3	6.31µM*	·	?	2.3
O=C(CCc1ccncc1)N1CCCC(Nc2ccc(F)cc2)C1 (stereo not drawn)	-13.0	0.7%	2.4%	-3.0%	14.2
COc1ccc2cc(CN(Cc3ccco3)Cc3nnnn3C3CCCCC3)c(=O)[nH]c2c1	1.0	-8.2%	-17.7%	26.3%	0.7
CCN(CC)CCn1c(NCc2nc3ccccc3n2Cc2ccccc2)nc2ccccc21	-21.7	?	-3.5%	11.2µM*	?
O=C(C1CCC(Cn2c(=S)[nH]c3ccccc3c2=O)CC1)N1CCN(c2ccccc2)CC1 (stereo not drawn)	·	·	-6.0%	·	·
Cn1cccc1CC(=O)NNC(=S)Nc1ccc(Cl)cc1Cl	6.8	?	11.2%	?	2.9
O=C(NCc1cccc(C(F)(F)F)c1)C1CC2Cn3c(nc4ccccc43)C2N1Cc1ccccc1 (stereo not drawn)	·	·	3.2%	·	·
Oc1ccc(/C=N/NC(=S)NCCN2CCOCC2)c(O)c1	0.6	-9.7%	2.7%	12.6µM*	0.9
Cc1ccc(NC(=O)c2ccc(=O)n(CC(=O)Nc3ccccc3)n2)cc1	23.5	5.6%	-3.6%	-13.8%	4.8
CC(=O)NC(c1cc(Cl)c2cccnc2c1O)C(C)C (stereo not drawn)	2.7	·	3.16µM*	·	-5.3
Oc1ccc(N=Nc2ccc3c(c2)OCCO3)c2ncccc12	9.9	0.398µM*	?	0.316µM*	0.9
Nc1ccc(-n2cc(-c3ccccc3)[nH]c2=S)cc1	5.7	?	8.1%	8.91µM*	0.1
CC1(c2ccc(OC(F)F)cc2)NC(=O)N(CC(=O)Nc2ccc3[nH]c(=O)[nH]c3c2)C1=O (stereo not drawn)	80.9*	·	4.3%	·	-6.6
O=C(CCNS(=O)(=O)c1ccccc1)N1CCC(Cc2ccccc2)CC1	0.6	13.2%	-4.8%	32.5%	10.3
COc1ccc(-n2c(COc3ccc(C)cc3)nnc2SCC(N)=O)cc1	-3.8	-9.4%	2.8%	11.2µM*	3.8
N/C(=N\OC(=O)CC(c1ccccc1)c1ccccc1)c1cccnc1	-0.3	?	?	-20.3%	?
Oc1ccc(Br)cc1C1C=C(c2ccc3c(c2)OCO3)NC(c2ccc(F)c(Br)c2)N1 (stereo not drawn)	14.9	·	·	·	10.6
CC(C)CO/N=C1/C[C@@H](O)[C@@H](O)[C@@H]2[C@@H]3C(=O)N(C(C)(C)C)C(=O)[C@H]3CC[C@H]12	·	-7.1%[10 µM]	·	12.6%[10 µM]	·
CC(C)N(C(C)C)S(=O)(=O)c1ccc(NN)nc1	?	?	-5.6%	14.1µM*	-1.2
CCN(CC)CCCN(c1ccccc1)C1Cc2ccccc2C1	·	-20.8%	·	-41.6%	·
CCOC(=O)c1sc(=S)n(C)c1NC(=O)c1ccccc1C	16.4	-3.1%	-0.3%	2.3%	-0.7
COc1ccc(-c2cc(=O)c3c(OC(C)=O)cc(OC(C)=O)cc3o2)cc1	·	-26.1%	·	?	·
SMILES	TRPV1 potentiator	Gal4-VP16 FLuc	uPA surface inh	RORgamma inh	TRPV1 ag
COc1cc(OC)cc(C(C)=O)c1	0.3	-3.2%	-6.7%	-19.5%	-1.3
COc1ccc(C(CCN2CCOCC2)c2c(OC)cc(OC)c3c(-c4ccccc4)cc(=O)oc23)cc1 (stereo not drawn)	·	?	14.1µM*	?	·
COc1ccc(Br)cc1/C=C/C(=O)Nc1ccc2ccccc2c1	-28.2	-9.2%	-0.5%	35.6%	-0.6
CN(C)S(=O)(=O)c1cccc(COC(=O)c2cnccn2)c1	9.2	-4.0%	0.7%	-9.5%	-0.7
Cc1cc(/C=C(\C#N)C(=O)NC2CCCCCC2)c(C)n1C	-7.7	4.9%	1.1%	41.4%	15.4
C/C(=N\NC(=S)NC(C)C)c1ccc2c(c1)OCCO2	-1.7	4.47µM*	4.2%	2µM*	0.6
CCNC(=S)N/N=C(\C)c1ccc2ccccc2c1OC(F)F	-10.4	7.08µM*	-7.6%	1.26µM*	22.9
NS(=O)(=O)c1ccc(Sc2nc3ccccc3s2)c([N+](=O)[O-])c1	-4.5	10µM*	-5.3%	-32.5%	10.8
COC(=O)c1sccc1NC(=O)Nc1cccc(C)c1	-12.1	-6.4%	-2.5%	18.3%	26.1
Cc1ccc(CSC(Nc2ccc(F)cc2)=C(C#N)C#N)cc1	6.3	25.1µM*	-10.8%	?	17.7
Cc1[nH]n(C(N)=S)c(=O)c1N=Nc1cccc([N+](=O)[O-])c1C	-2.2	·	-6.2%	·	-3.8
COc1ccc(Cl)cc1C(Nc1cccnc1)c1ccc2cccnc2c1O (stereo not drawn)	5.9	2.24µM*	-17.4%	1.12µM*	-4.1
S=C(NCCN1CCOCC1)Nc1ccc(Br)cc1	2.4	-8.1%	3.4%	?	-3.4
C=CCn1c(C(CCCC)CC(O)COCC(C)C)n[nH]c1=S (stereo not drawn)	0.7	?	-0.7%	10µM*	2.4
CCCCCCCC(=O)NNC(=O)Cc1ccccc1	2.8	-28.7%	·	-2.6%	1.3
CC1CC(C)C(=NNC(N)=O)C(C(O)CC2CCC(=O)NC2=O)C1 (stereo not drawn)	·	·	3.6%	·	·
CCCCc1ccc(NC(=O)COc2ccc(C(=O)Nc3ccccc3OCC)cc2)cc1	0.8	10µM*	-1.7%	?	-0.1
CC(NC(=S)NCCN1CCOCC1)C12CC3CC(CC(C3)C1)C2 (stereo not drawn)	-9.6	-14.2%[10 µM]	3.0%	5.01µM*	14.3
Cc1ccc(/C=N/NC(=O)CCn2nc(C)cc2C)c(C)c1	-17.8	2.8%	-6.0%	-23.6%	-5.0
CC(=O)Nc1ccc(N=Nc2c(C)[nH]n(C(N)=S)c2=O)cc1	3.9	-0.1%	-8.6%	3.98µM*	6.0
COc1ccc(NC(=O)c2ccc3c(=O)n(CC4CCCO4)c(=S)[nH]c3c2)c(OC)c1 (stereo not drawn)	8.4	-2.2%	-0.2%	?	-1.4
COc1ccc(C(=O)NCCc2c[nH]c3ccc(OC)cc23)cc1	-23.3	7.7%	-2.8%	13.4%	29.5
CC1(C)C(c2cccs2)=[N+]([O-])C2(CCCCC/C2=N\NC(N)=S)N1O (stereo not drawn)	-0.9	6.1%	0.1%	0.631µM*	1.0
CCCCn1cnc2c(c(-c3ccccc3)c(-c3ccccc3)n2Cc2ccco2)c1=N	-1.4	-22.4%	-3.7%	-42.2%	9.1
Fc1ccc(C(c2ccc(F)cc2)N2CCN(C/C=C\c3ccccc3)CC2)cc1	·	-14.6%	·	-11.0%	·
